According to the supplement of paper PMC8728848:
The entries come from a sample that favours the strongest signals as a whole.

Assays:
Assay in all cases: glycan array binding signal (z-score within array); higher = stronger binding
Conditions in all cases: glycan notation: IUPAC condensed, linker removed
[1] = target: Fuc(a1-2)Gal(b1-3)GalNAc(a1-3)[Fuc(a1-2)]Gal(b1-4)GlcNAc
Outline: (§1)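 Negative Z-scores can be read as non-binding. The Z-score is calculated within each array and then averaged across arrays of one protein sequence at different concentrations or buffers and across linkers. Arrays, 3228 in all, were curated from the Consortium for Functional Glycomics database and kept only where the protein sequence was available.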

[2] = target: Fuc(a1-2)Gal(b1-3)GalNAc(b1-3)Gal
Outline: as §1

[3] = target: Fuc(a1-2)Gal(b1-3)GalNAc(b1-4)[Neu5Ac(a2-3)]Gal(b1-4)Glc
Outline: as §1

[4] = target: Fuc(a1-2)Gal(b1-3)GlcNAc(b1-2)Man(a1-3)[Fuc(a1-2)Gal(b1-3)GlcNAc(b1-2)Man(a1-6)]Man(b1-4)GlcNAc(b1-4)[Fuc(a1-6)]GlcNAc
Outline: as §1

[5] = target: Fuc(a1-2)Gal(b1-3)[Fuc(a1-4)]GlcNAc(b1-2)Man(a1-3)[Fuc(a1-2)Gal(b1-3)[Fuc(a1-4)]GlcNAc(b1-2)Man(a1-3)]Man(b1-4)GlcNAc(b1-4)GlcNAc
Outline: as §1

[6] = target: Fuc(a1-2)Gal(b1-4)Glc6S
Outline: as §1

[7] = target: Fuc(a1-2)Gal(b1-4)GlcNAc(b1-2)Man(a1-3)[Fuc(a1-2)Gal(b1-4)GlcNAc(b1-2)Man(a1-6)]Man(b1-4)GlcNAc(b1-4)[Fuc(a1-6)]GlcNAc
Outline: as §1

[8] = target: Fuc(a1-2)Gal(b1-4)GlcNAc(b1-3)Gal(b1-4)GlcNAc(b1-2)Man(a1-3)[Fuc(a1-2)Gal(b1-4)GlcNAc(b1-3)Gal(b1-4)GlcNAc(b1-2)Man(a1-6)]Man(b1-4)GlcNAc(b1-4)GlcNAc
Outline: as §1

[9] = target: Fuc(a1-2)Gal(b1-4)[Fuc(a1-3)]GlcNAc(b1-3)GalNAc
Outline: as §1

[10] = target: Fuc(a1-2)Gal6S(b1-3)GlcNAc6S
Outline: as §1

[11] = target: Fuc(a1-2)[Gal(a1-3)]Gal(b1-4)GlcNAc(b1-3)[Fuc(a1-2)[Gal(a1-3)]Gal(b1-4)GlcNAc(b1-6)]GalNAc
Outline: as §1

[12] = target: Fuc(a1-2)[Gal(a1-3)]Gal(b1-4)[Fuc(a1-3)]Glc
Outline: as §1

[13] = target: Fuc(a1-2)[GalNAc(a1-3)]Gal(b1-3)GlcNAc(b1-6)GalNAc
Outline: as §1

[14] = target: Fuc(a1-2)[GalNAc(a1-3)]Gal(b1-4)Glc
Outline: as §1

[15] = target: Fuc(a1-2)[GalNAc(a1-3)]Gal(b1-4)GlcNAc
Outline: as §1

[16] = target: Fuc(a1-2)[GalNAc(a1-3)]Gal(b1-4)GlcNAc(b1-2)Man
Outline: as §1

[17] = target: Fuc(a1-3)[Gal(b1-4)]GlcNAc(b1-3)Gal(b1-4)[Fuc(a1-3)]GlcNAc
Outline: as §1

[18] = target: Fuc(a1-3)[Gal(b1-4)]GlcNAc(b1-6)GalNAc
Outline: as §1

[19] = target: Fuc(a1-3)[Gal3S(b1-4)]GlcNAc6S
Outline: as §1

[20] = target: Fuc(a1-4)GlcNAc
Outline: as §1

[21] = target: Gal(b1-3)Gal
Outline: as §1

[22] = target: Gal(b1-3)Gal(b1-4)GlcNAc
Outline: as §1

[23] = target: Gal(b1-3)GalNAc(a1-3)[Fuc(a1-2)]Gal(b1-4)GlcNAc
Outline: as §1

[24] = target: Gal(b1-3)GlcNAc(b1-3)Gal(b1-4)GlcNAc(b1-6)[Gal(b1-3)GlcNAc(b1-3)]Gal(b1-4)Glc
Outline: as §1

[25] = target: Gal(b1-3)[Neu5Ac(a2-6)]GlcNAc(b1-4)Gal(b1-4)Glc
Outline: as §1

[26] = target: Gal(b1-4)Gal
Outline: as §1

[27] = target: Gal(b1-4)GlcNAc(b1-2)Man(a1-3)[GlcNAc(b1-4)][Gal(b1-4)GlcNAc(b1-2)Man(a1-6)]Man(b1-4)GlcNAc(b1-4)GlcNAc
Outline: as §1

[28] = target: Gal(b1-4)GlcNAc(b1-2)[Gal(b1-4)GlcNAc(b1-6)]Man(a1-6)[Gal(b1-4)GlcNAc(b1-2)Man(a1-3)]Man(b1-4)GlcNAc(b1-4)GlcNAc
Outline: as §1

[29] = target: Gal(b1-4)GlcNAc(b1-2)[Gal(b1-4)GlcNAc(b1-6)]Man(a1-6)[Gal(b1-4)GlcNAc(b1-2)Man(a1-3)]Man(b1-4)GlcNAc(b1-4)[Fuc(a1-6)]GlcNAc
Outline: as §1

[30] = target: Gal(b1-4)GlcNAc(b1-3)Gal(b1-4)GlcNAc
Outline: as §1

B1: SabA (Helicobacter pylori) (protein)
chain: MGSSHHHHHHSSGLVPRGSHMENLYFQGEDNGFFVSAGYQIGEAVQMVKNTGELKNLNEKYEQLSQYLNQVASLKQSIQNANNIELVNSSLNYLKSFTNNNYNSTTQSPIFNAVQAVITSVLGFWSLYAGNYFTFFVGKKVGDSGQPASVQGNPPFKTIIENCSGIENCAMDQTTYDKMKKLAEDLQAAQTNSATKGNNLCALSGCAATDSTSNPPNSTVSNALNLAQQLMDLIANTKTAMMWKNIVISGVSNTSGAITSTNYPTQYAVFNNIKAMIPILQQAVTLSQSNHTLSASLQAQATGSQTNPKFAKDIYTFAQNQKQVISYAQDIFNLFNSIPAEQYKYLEKAYLKIPNAGSTPTNPYRQVVNLNQEVQTIKNNVSYYGNRVDAALSVARDVYNLKSNQAEIVTAYNDAKTLSEEISKLPHNQVNTKDIVTLPYDKNAPAAGQSNYQINPEQQSNLNQALAAMSNNPFKKVGMISSQNNNGA
[1]
  glycan array binding signal (z-score): 0.026
[2]
  glycan array binding signal (z-score): -0.181
[3]
  glycan array binding signal (z-score): 0.208
[4]
  glycan array binding signal (z-score): 1.55
[5]
  glycan array binding signal (z-score): 3.91
[6]
  glycan array binding signal (z-score): 0.21
[7]
  glycan array binding signal (z-score): 2.49
[8]
  glycan array binding signal (z-score): 0.579
[9]
  glycan array binding signal (z-score): 2.43
[10]
  glycan array binding signal (z-score): 3.74
[11]
  glycan array binding signal (z-score): 2.78
[12]
  glycan array binding signal (z-score): -0.48
[13]
  glycan array binding signal (z-score): -0.962
[14]
  glycan array binding signal (z-score): -0.596
[15]
  glycan array binding signal (z-score): -0.145
[16]
  glycan array binding signal (z-score): -0.319
[17]
  glycan array binding signal (z-score): 1.26
[18]
  glycan array binding signal (z-score): 1.95
[19]
  glycan array binding signal (z-score): -0.083
[20]
  glycan array binding signal (z-score): 2.89
[21]
  glycan array binding signal (z-score): -0.298
[22]
  glycan array binding signal (z-score): -0.637
[23]
  glycan array binding signal (z-score): -0.576
[24]
  glycan array binding signal (z-score): -0.24
[25]
  glycan array binding signal (z-score): 0.532
[26]
  glycan array binding signal (z-score): 0.204
[27]
  glycan array binding signal (z-score): -0.111
[28]
  glycan array binding signal (z-score): 0.291
[29]
  glycan array binding signal (z-score): 0.877
[30]
  glycan array binding signal (z-score): -0.924
